These results are taken from PubChem BioAssay (NCATS).

Inconclusive results are not listed. Unmarked numbers belong to inactive results. Activity calls are given as the source filed them. Calls come from the whole dose curve; as a rule, active = well fitted inhibition curve with a large enough effect; inconclusive = small, poorly fitted or top-dose-only effect; inactive = flat fitted curve, though single readings scatter.

Assay [1] is described as follows: P-glycoprotein substrates identified in KB-8-5-11 adenocarcinoma cell line, qHTS therapeutic library screen (AID 1346987). Note: series mostly up to about 44 µM; nearly all actives have a fitted effect of over 65% in size. An outline of the steps: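 In this qHTS, P-gp-rich KB-8-5-11 cells received library compounds across a concentration range. Viability was quantified by luminescence after 72 h at 37 degree C.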
Background: qHTS replaces the single test concentration by a dilution series.

Assay [2] in a line: Primary qHTS for inhibitors of nuclear receptor binding SET domain protein 2 (NSD2) in an isogenic RCH-ACV NSD2 p.E1099K mutant (9B) (AID 1645876). Note: potency is the fitted concentration of half-maximal effect; nearly all actives have a fitted effect of over 70% in size.
The target in assay [3] is Glutathione peroxidase 1 (Homo sapiens) (UniProt P07203). Kind of assay: Primary qHTS Assay for Inhibitors of Recombinant Selenoprotein Glutathione Peroxidase 1 (GPX1) (AID 1845191). Note: nearly all actives have a fitted effect of over 65% in size. An outline of the steps:
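GPX1 10 nM, GR 100 nM, GSH 1 mM, NADPH 0.5 mM, CHP 0.5 mM (final). 30-min cpd preincubation, RT. Ex340/Em450 read t=0, t=15 min.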

Sequence of Glutathione peroxidase 1 (Homo sapiens) (P07203 whole entry, looked up): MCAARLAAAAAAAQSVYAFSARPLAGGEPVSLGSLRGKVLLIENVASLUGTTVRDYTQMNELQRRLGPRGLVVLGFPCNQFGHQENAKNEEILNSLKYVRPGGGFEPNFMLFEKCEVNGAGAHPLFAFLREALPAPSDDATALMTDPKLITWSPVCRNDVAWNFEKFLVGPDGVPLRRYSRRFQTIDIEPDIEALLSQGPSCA

Turning to `O=Nc1c2[nH]c3ccccc3nc-2c2ccccc12`, the Potency result in assay [1] and in assay [3] was “inactive” each time. In assay [2], the Potency was 13 µM (active).
